Shown are actives, neighbours in structure and some others; about 7.3% of the full set was active somewhere.
SMN2 splice enh – SMN2 splice variant enhancement. HEK293 SMN2-luciferase splicing reporter, luminescence, 30-36 h. Potency, µM (titrated, usually from 46.1 µM), for the others: top-dose activity change, positive = activation, most hits filed as activators. 2.8% of 210,000 active; also: % of control where 0% means no effect; nearly all actives have a fitted effect of over 55% in size
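HEK293 cells carry an SMN2 minigene-luciferase reporter in which exon 7 inclusion puts luciferase in frame. Cells were seeded at 2000 cells/well, attached for 10-12 hours, then exposed to compounds for 30-36 hours at 37C before ONE-Glo luminescence.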
FLuc modulator – counter-screen for miR-21 project: firefly luciferase inhibitors or activators; P08659; purified FLuc, Km substrates, luminescence inhibition; Potency, µM (doses to about 57.5 µM), inactives show at the top dose activity change, negative = inhibition, hits mostly inhibitors; 6.9% of 360,000 active;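 also: plate controls were vehicle for no effect and reference inhibitor for full effect; nearly all actives have a fitted effect of over 55% in size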
Target sequence (P08659 whole entry, looked up): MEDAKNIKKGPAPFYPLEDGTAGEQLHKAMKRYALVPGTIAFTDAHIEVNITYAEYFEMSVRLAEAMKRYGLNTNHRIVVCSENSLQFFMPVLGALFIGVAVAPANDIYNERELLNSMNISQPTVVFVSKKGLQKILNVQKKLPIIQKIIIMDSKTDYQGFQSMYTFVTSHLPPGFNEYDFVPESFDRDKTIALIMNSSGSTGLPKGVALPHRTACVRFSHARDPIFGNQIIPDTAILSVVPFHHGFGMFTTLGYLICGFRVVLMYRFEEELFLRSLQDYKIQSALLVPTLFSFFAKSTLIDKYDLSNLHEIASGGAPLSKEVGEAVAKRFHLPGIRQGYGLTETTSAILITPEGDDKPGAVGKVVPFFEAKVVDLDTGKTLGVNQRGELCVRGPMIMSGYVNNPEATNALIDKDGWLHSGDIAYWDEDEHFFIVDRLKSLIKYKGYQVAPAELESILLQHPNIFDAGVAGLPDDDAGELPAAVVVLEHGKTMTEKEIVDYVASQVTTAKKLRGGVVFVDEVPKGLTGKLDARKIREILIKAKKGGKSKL
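Biochemical qHTS of compounds, final roughly 60 µM downward over six points, against 10 nM purified firefly luciferase using Km concentrations of substrates (10 uM D-luciferin, 10 uM ATP) in Tris acetate pH 7.5 buffer; luminescence output.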
Rab9 promoter act – activators of Rab9 promoter. 2.8% of 320,000 active. Huh7 Rab9 promoter-luciferase reporter, luminescence, 24 h. Potency, µM (series often up to 9.22 µM), for the others: at the highest dose activation, negative = inhibition, hits mostly activators; also: % of control where 0% means no effect; nearly all actives have a fitted effect of over 60% in size
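Quantitative HTS format; Huh7 Rab9-luciferase reporter cells (1500/well) receive compound 2 h post-plating, incubate 24 h at 37 °C, then get luciferase reagent for 10 min before luminescence reading.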
NPC1 promoter act – activators of NPC1 promoter | Huh7 NPC1 promoter luciferase reporter, 24 h | Potency, µM (doses to about 9.22 µM), without a hit: top-dose activation, usual class: activators | 2.4% of 320,000 active; also: % of control where 0% means no effect; nearly all actives have a fitted effect of over 60% in size
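Cells: Huh7 expressing luciferase under the NPC1 promoter, 1500/well. Seeded 2 h, compound added, incubated 24 h at 37 °C. Luciferase reagent, 10 min ambient, then luminescence.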
p53 reactivation – restores transcriptional activity of mutant p53. H1299 p53-A138V BP100-luciferase reporter, luminescence, 24 h. Potency, µM (series often up to 92.2 µM), inactives show at the top dose activity change, positive = activation, hits mostly activators. 0.063% of 320,000 active; also: % of control where 0% means no effect; nearly all actives have a fitted effect of over 45% in size
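H1299 (p53-null), stable ts p53-A138V + BP100-Luc; 1000 cells/well, Opti-MEM/10% FBS; cpd 4 pt, 1:5; 24 h, 37 deg C, 5% CO2; detection reagent 10 min RT; luminescence.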
ELG1 genotox – genotoxicity induction in ELG1-luciferase HEK293T cells; HEK293T ELG1-luciferase reporter, luminescence, 16 h; Potency, µM (doses to about 46 µM), without a hit: at the highest dose activity change, positive = activation, actives largely listed as activators; 1.3% of 330,000 active; also: % of control where 0% means no effect; nearly all actives have a fitted effect of over 60% in size
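16 hr compound incubation (37 °C, 5% CO2) of HEK293T cells carrying luciferase-tagged ELG1; luciferase then measured by ONE-Glo luminescence after 30 min at RT.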
The depositor's hits bear a star; ? = inconclusive; . = no result given; [ ] = dose if it differs, or a comment. Calls follow the shape of the dose curve; as a rule, active = well fitted curve in the direction sought with a large enough effect; inconclusive = small, poorly fitted or top-dose-only effect, or another doubt; inactive = no such curve, though single readings can be large; an effect the other way counts as inactive or inconclusive. Potency is read from the fitted curve at half-maximal effect.

SMILES	SMN2 splice enh	FLuc modulator	Rab9 promoter act	NPC1 promoter act	p53 reactivation	ELG1 genotox
O=C(N/N=C/c1c(O)n(Cc2ccc(F)cc2)c(=O)[nH]c1=O)c1ccccc1O	.	?	-2%	0%	25%	4%
CN(C)C(=O)Oc1cccc(-c2cn3cc(Cl)ccc3n2)c1	11µM*	3µM*	?	?	?	12%
Oc1ccc([C@H](O)C2CCCCN2)cc1O (some centres undefined)	11%[9.22 µM]	.	.	.	.	.
Cc1cccc(OCCCn2c(=O)oc3ccccc32)c1	19%	?	18%	-2%	19%	?
Cc1ccc(NC(=[OH+])c2cc3ccccc3cc2O)c(C)c1.Cc1ccc(NC(=[OH+])c2cc3ccccc3cc2O)c(C)c1.[Ni]	23%[9.22 µM]	.	.	.	.	.
Clc1cccc(SC2CCNCC2)n1	1%	.	.	.	.	.
COc1ccc(-c2nc3ccccc3c(=O)o2)cc1	11µM*	1.2µM*	?	?	-4%	?
Cc1ccc(Cn2cc(C=O)c(-c3ccc(C)cc3)n2)cc1	?	17µM*	?	25%	?	?
O=C(N/N=C/c1c(O)n(Cc2ccccc2)c(=O)[nH]c1=O)c1ccccc1O	12%	?	3%	8%	32µM*	2%
O=C(c1cc2c(s1)-c1ccccc1OC2)N1CCC2(CC1)OCCO2	5.6µM*	6.7µM*	0.89µM*	?	?	?
CC12CC[C@H]3[C@@H](CCC4(O)C[C@H](O)CCC34/C=N/NC(=O)c3ccc(O)cc3)C1(O)CCC2C1=CC(=O)OC1 (some centres undefined)	.	19µM*	-4%	-2%	-1%	-2%
C=C(C)C(=O)CP(=O)(OCC)OCC	-1%	.	.	.	.	.
Nc1ccc(Cl)c(Cl)c1	4%	.	.	.	.	.
ClC(Cl)=C(Cl)Cl	17%	.	.	.	.	.
O=C(Nc1ccc2c(c1)OCO2)c1cn(Cc2ccc(F)cc2)nn1	17%	?	22%	29%	17%	14%
O=C(O)c1ccccc1Nc1cccc(C(F)(F)F)c1	-25%	15µM*	-11%	1%	12%	0%
COC(=O)c1cn(CCOc2ccccc2)c2ccccc12	23%	?	2%	22%	?	21µM*
CSc1nnc(OC(=O)N(C)C)n1-c1ccc(Cl)cc1	.	2%	-1%	0%	-2%	0%
Cc1cc(C(=O)Nc2ccccc2)nn1C(C)(C)C	.	6.7µM*	2.2µM*	2.2µM*	16%	?
CCOc1ccc2nc(N=Nc3c(O)[nH]c(=O)[nH]c3=O)sc2c1	.	?	4%	-3%	-1%	0%
CN1C(=O)C(=Cc2ccccc2OS(=O)(=O)c2ccccc2)C(=O)N(C)C1=O	.	?	2%	0%	2%	?
Cc1ccc(C(C)(C)NC(=O)C2CCC(=O)N(C3CCCCCC3)C2)cc1 (centres undefined)	.	15µM*	3.2µM*	?	?	?
COc1ccc(-c2coc3cc(OC(=O)N4CCOCC4)ccc3c2=O)cc1	.	24µM*	?	23%	20%	-7%
CC1(C)CCC(C)(C)c2c1ccc(O)c2Cc1c(O)ccc2c1C(C)(C)CCC2(C)C	-7%[9.22 µM]	.	.	.	.	.
Cc1ccc(CSc2ncccc2C(=O)O)cc1	?	17µM*	1%	-1%	?	?
SMILES	SMN2 splice enh	FLuc modulator	Rab9 promoter act	NPC1 promoter act	p53 reactivation	ELG1 genotox
O=C(O)CCn1cc(C=C2C(=O)NC(=S)NC2=O)c(-c2cc3ccccc3oc2=O)n1	-25%	17µM*	12%	2%	1%	0%
COCCCOc1ccnc(CS(=O)c2nc3ccccc3[nH]2)c1C (centres undefined)	.	?	2.8µM*	3.2µM*	29%	14%
CC(C)[C@@H](Br)C(=O)NCC(=O)O	-8%[9.22 µM]	.	.	.	.	.
c1ccc(OCCSc2nc3ccccc3[nH]2)cc1	?	17µM*	29%	?	?	13%
OC[P+](CO)(CO)CO	1%	.	.	.	.	.
Cc1cc(NC(=O)c2noc3c2CCCCC3)no1	?	15µM*	?	?	?	?
O=C(NC1CC1)c1cn(Cc2ccccc2)nc1-c1ccccc1	.	4%	0%	1%	16%	-1%
N[C@H](Cc1c[nH]c2ccccc12)P(=O)(O)O	1%[9.22 µM]	.	.	.	.	.
CCC1=C(C[C@H]2NCCc3cc(OC)c(OC)cc32)C[C@H]2c3ccccc3CCN2C1	-4%[9.22 µM]	.	.	.	.	.
CC1CC(OP(O)(=S)c2ccc(N(C)C)cc2NC(=O)c2cccs2)CC(C)(C)C1 (centres undefined)	43%	11µM*	-25%	-3%	24%	-7%
O=C(Nc1ccc(Cl)cc1)Nc1nccs1	?	11µM*	-1%	-7%	?	3%
CCN(CC)c1ccc(C=C2C(=O)N(C)C(=S)N(C)C2=O)o1	?	?	?	14%	15%	?
CCCC(c1nnnn1Cc1cccs1)N1CCN(c2nc3ccccc3s2)CC1 (centres undefined)	-71%	0%	1%	2%	-1%	-18%
C[C@@H]1O[C@@H](O[C@H]2C[C@@H](O)[C@]3(CO)[C@H]4[C@H](O)C[C@]5(C)[C@@H](C6COC(=O)C6)CC[C@]5(O)[C@@H]4CC[C@]3(O)C2)[C@H](O)[C@H](O)[C@H]1O (some centres undefined)	0.79µM*	5%	-37%	-45%	4%	-22%
CC1(C)CN=C(Nc2nc3ccccc3s2)S1	13µM*	3.4µM*	0.63µM*	1.8µM*	?	5.8µM*
NNCc1cccc(O)c1	-1%	2.7µM*	-1%	-1%	?	6%
Cc1ccc2c(c1N)C(=O)c1ccccc1C2=O	?	4.3µM*	?	3.2µM*	?	?
c1ccc2sc(C3(NCC4CC4)CCCCC3)cc2c1	-11%	.	.	.	.	.
Nc1cc2nc3ccccc3nc2cc1N	.	19µM*	28%	?	5%	11%
O=c1[nH]c(=S)[nH]c(O)c1N=Nc1ccc(S(=O)(=O)N2CCc3ccccc32)cc1	-14%	-13%	-1%	-1%	11%	1%
CCOc1ccccc1-n1c(O)c(C=Nc2ccc(N(CC)CC)cc2)c(=O)[nH]c1=O	-5%	19µM*	-5%	9%	?	14%
COc1ccc2nc(N3CCN(C(=O)CS(=O)(=O)c4ccc(C)cc4)CC3)sc2c1	.	4.8µM*	.	.	.	.
O=C(O)C(Cl)(Cl)Br	-4%	.	.	.	.	.
Cc1cc(/C=C2/C(=O)NC(=O)N(Cc3ccco3)C2=O)c(C)n1-c1ccccc1	-28%	5.4µM*	0%	1%	-3%	6%
CCCSc1ccc2nc(NC(=O)OC)[nH]c2c1	?	3µM*	17%	24%	19%	-1%
COc1ccc(-c2cc(C(=O)N3CCC4(CC3)OCCO4)c3ccccc3n2)cc1	.	2.1µM*	?	26%	-2%	0%
